Experimental findings from PubChem BioAssay (NCATS) are described below.

Experiment [1] can be described thus: AP1 Signaling Pathway (AID 357; active = well fitted curve in either direction with a large enough effect, not every such curve was filed as active; note: % is set by controls: 0 for no effect and ±100 for the full control effect). The gist of the method: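 ME-180 cells with beta-lactamase reporter under AP-1 response element, stimulated with EC50 EGF; compounds tested in titration series, 5 h at 37 °C. CCF4 substrate added 2.5 h at room temperature; 460/530 nm emission ratio gave %activity and AC50.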
The nature of experiment [2]: NFAT Signaling Pathway (AID 444; active = well fitted curve in either direction with a large enough effect, not every such curve was filed as active;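 note: carbachol stimulus at about its EC50 of 1 µM final; % is set by controls: 0 for no effect and ±100 for the full control effect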). The note with it: Jurkat NFAT-bla M1, carbachol, beta-lactamase ratio, 5 h; at 17.2 µM (top of the series) unless noted. A digest of the protocol: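 Read-out: CCF4 FRET ratio (460 nm/530 nm) after 1 h RT dye loading, used for %activity and AC50 from titration series. Cells: Jurkat NFAT-β-lactamase/M1 line, treated with compound plus 1 uM carbachol for 5 h, 37 °C.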

A short description of experiment [3]: Stat Signaling Pathway (AID 446; active = well fitted curve in either direction with a large enough effect, not every such curve was filed as active;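 note: ME-180 cervical cancer cells given 40 pM IL-6 alongside compound; SIE-controlled beta-lactamase reporter measured as 460/530 nm FRET emission ratio; % is set by controls: 0 for no effect and ±100 for the full control effect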). The gist of the method: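 Emission at 460 and 530 nm (excitation 405 nm) reports SIE-controlled beta-lactamase in ME-180 cells. Cells received compound with 40 pM IL-6 for 5 hrs at 37 C; data scaled between 300 pM IL-6 and 125 nM JAK-inhibitor controls.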
Experiment [4] deals with Glucocorticoid receptor (Homo sapiens) (UniProt P04150). The experiment is described as follows: GR-EFC Redistribution (AID 451; calls by dose curve; note: potency is the fitted concentration of half-maximal effect). The settings on record: CHO-K1 GR-EFC translocation, beta-gal luminescence, 2 h. A digest of the protocol: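 Translocation of GR-ED fusion to nuclear EA restores b-gal, read by luminescence after 1 h room-temperature detection. Engineered CHO-K1 biosensor cells, 1,000/well, exposed 2 h at 37 C to titrations up to 46 uM final.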

For experiment [5], the target named is Mitogen-activated protein kinase 10 (Mus musculus) (UniProt Q61831). The experiment is described as follows: JNK3 AlphaScreen Assay (AID 530; active = well fitted curve in either direction with a large enough effect, not every such curve was filed as active;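 note: kinase came from lysate of stimulated human HepG2 cells; signal reports phosphorylation of biotinylated GST-cJun 1-79 at Ser73 with 10 µM ATP; % is set by controls: 0 for no effect and ±100 for the full control effect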). The gist of the method: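 Kinase buffer: 20 mM Tris-HCl pH 7.6, 10 mM MgCl2, 1 mM DTT, 0.1 mM Na3VO4, 0.01% Tween-20; ATP 10 uM. Substrate biotin-GST-cJun(1-79), enzyme from activated HepG2 lysates. Detection by Ser73 phospho-antibody AlphaScreen.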

Experiment [6] addresses 3',5'-cyclic-AMP phosphodiesterase 4B (Homo sapiens) (UniProt Q07343). The experiment is described as follows: qHTS Assay for Inhibitors of PDE-IV (AID 607; active = well fitted activation curve with a large enough effect in the main read-out, with a control signal flat, not every such curve was filed as active; note: % of control where 0% means no effect). A digest of the protocol:
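The readout is membrane depolarisation from a cAMP-sensing CNG channel, detected with a potential dye at ex 535/em 590. Cells were HEK293-derived (endogenous PDE-IV) at 1000 cells/well, titrated up to 22.9 uM final.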

A short description of experiment [7]: qHTS Assay for Lipid Storage Modulators (AID 1519; calls by dose curve). The note with it: Drosophila S3 cells, BODIPY lipid droplet/cell ratio, laser cytometry, cells loaded with oleic acid. A digest of the protocol: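 Cells seeded at 5,000 per well were treated with compounds over a concentration series and loaded with oleic acid (400 uM, as added). Lipid droplet fluorescence (488 nm excitation, 500-530 nm channel) was read by laser-scanning cytometry and normalized to 20 uM Triacsin C.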

The nature of experiment [8]: qHTS profiling for inhibitors of Plasmodium falciparum proliferation (AID 504749).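 Note: 0% = DMSO vehicle and full inhibition = artemisinin control; nearly all actives have a fitted effect of over 60% in size.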 The settings on record: P. falciparum in erythrocytes, SYBR Green DNA, 72 h, at 12.8 µM (top of the series). The gist of the method:
(§1)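 In a 72 h erythrocytic culture (37 C, humidified, 5% CO2) at 2.5% hematocrit and 0.3% starting parasitemia, compounds were tested; SYBR Green I in detergent lysis buffer stained parasite DNA overnight.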

In the next experiment the test system is C2A. Described as above. The settings on record: P. falciparum in erythrocytes, SYBR Green DNA, 72 h; series mostly up to 12.8 µM. A digest of the protocol:
as §1

The test system of another experiment is CP191. The experiment is described as above. The note with it: P. falciparum in erythrocytes, SYBR Green DNA, 72 h; series mostly up to 12.8 µM. The gist of the method: as §1
The next experiment deals with CP217. Described as above. The note with it: P. falciparum in erythrocytes, SYBR Green DNA, 72 h; series mostly up to 12.8 µM. The gist of the method: as §1
In a further experiment the test system is CP238. Described as above. The note with it: P. falciparum in erythrocytes, SYBR Green DNA, 72 h; series mostly up to 12.8 µM. A digest of the protocol: as §1
A further experiment relates to CP250. Described as above. The settings on record: P. falciparum in erythrocytes, SYBR Green DNA, 72 h; series mostly up to 12.8 µM. A digest of the protocol: as §1
The next experiment relates to CP256. Described as above. The note with it: P. falciparum in erythrocytes, SYBR Green DNA, 72 h; series mostly up to 12.8 µM. A digest of the protocol:
as §1

Another experiment has as its system FAB9. The experiment is described as above. The settings on record: P. falciparum in erythrocytes, SYBR Green DNA, 72 h; series mostly up to 12.8 µM. The gist of the method:
as §1

In the next experiment the test system is JCK. The description is as above. The settings on record: P. falciparum in erythrocytes, SYBR Green DNA, 72 h; series mostly up to 12.8 µM. The gist of the method:
as §1

For the next experiment, the system named is PC49. Described as above. The note with it: P. falciparum in erythrocytes, SYBR Green DNA, 72 h; series mostly up to 12.8 µM. The gist of the method:
as §1

A further experiment has as its system SC27B. The description is as above. The note with it: P. falciparum in erythrocytes, SYBR Green DNA, 72 h; series mostly up to 12.8 µM. A digest of the protocol:
as §1

Experiment [9] concerns the target Glucocorticoid receptor (Homo sapiens) (UniProt P04150). Briefly: GR-GFP Redistribution (AID 450;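 active = compounds whose dose series gives a full or clear partial fitted curve of increased nuclear translocation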; note: potency is the fitted concentration of half-maximal effect). The settings on record: U2OS GR-GFP nuclear translocation, laser cytometry, 2 h.
Experiment [10] addresses Ubiquitin carboxyl-terminal hydrolase 1 (Homo sapiens) (UniProt O94782). The experiment is described as follows: Inhibitors of USP1/UAF1: Pilot qHTS (AID 504865).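 Note: rhodamine fluorescence freed from ubiquitin-rhodamine substrate followed over time; top concentration of the series differs between compounds; % is set by controls: 0 for no effect and ±100 for the full control effect; nearly all actives have a fitted effect of over 35% in size.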 A digest of the protocol: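 Enzyme-free wells gave the negative control, while test wells held 1nM USP1/UAF1 preincubated with compound for 15 min at room temperature. Ub-Rho at 150nM final started the reaction, and fluorescence at 480/540 nm was recorded kinetically.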

Where [11] appears, read: measured here: cell count channel max response.
[12] abbreviates: measured here: lipid channel max response.

Each structure is given as a SMILES string. Inconclusive results are not listed. The source made the active and inactive calls. Unless noted, calls come from the whole dose curve; as a rule, active = well fitted inhibition curve with a large enough effect; inconclusive = small, poorly fitted or top-dose-only effect; inactive = flat fitted curve, though single readings scatter. A value given as a limit tells only on which side of the number the result lay.

3',5'-cyclic-AMP phosphodiesterase 4B (Homo sapiens), sequence (Q07343 whole entry, looked up): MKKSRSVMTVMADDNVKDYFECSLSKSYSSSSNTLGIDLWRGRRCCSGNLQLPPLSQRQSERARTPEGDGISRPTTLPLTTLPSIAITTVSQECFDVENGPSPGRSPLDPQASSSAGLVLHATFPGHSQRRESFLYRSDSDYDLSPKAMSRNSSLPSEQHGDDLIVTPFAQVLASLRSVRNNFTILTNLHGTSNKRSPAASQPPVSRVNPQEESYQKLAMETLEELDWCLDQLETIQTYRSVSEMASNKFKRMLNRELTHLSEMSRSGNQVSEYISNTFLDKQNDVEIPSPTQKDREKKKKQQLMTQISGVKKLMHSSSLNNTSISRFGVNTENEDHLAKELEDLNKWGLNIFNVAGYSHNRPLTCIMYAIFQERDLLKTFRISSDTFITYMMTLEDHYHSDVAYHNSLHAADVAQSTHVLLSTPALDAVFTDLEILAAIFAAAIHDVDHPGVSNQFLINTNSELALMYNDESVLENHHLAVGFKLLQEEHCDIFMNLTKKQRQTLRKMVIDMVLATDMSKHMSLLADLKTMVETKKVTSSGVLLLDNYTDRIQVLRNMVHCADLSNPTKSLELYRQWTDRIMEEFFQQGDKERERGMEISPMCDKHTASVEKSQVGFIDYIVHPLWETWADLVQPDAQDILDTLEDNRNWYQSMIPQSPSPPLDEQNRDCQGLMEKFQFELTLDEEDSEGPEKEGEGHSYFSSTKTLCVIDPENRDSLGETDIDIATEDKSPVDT
Glucocorticoid receptor (Homo sapiens), sequence (P04150 whole entry, looked up, the tested form may be a part): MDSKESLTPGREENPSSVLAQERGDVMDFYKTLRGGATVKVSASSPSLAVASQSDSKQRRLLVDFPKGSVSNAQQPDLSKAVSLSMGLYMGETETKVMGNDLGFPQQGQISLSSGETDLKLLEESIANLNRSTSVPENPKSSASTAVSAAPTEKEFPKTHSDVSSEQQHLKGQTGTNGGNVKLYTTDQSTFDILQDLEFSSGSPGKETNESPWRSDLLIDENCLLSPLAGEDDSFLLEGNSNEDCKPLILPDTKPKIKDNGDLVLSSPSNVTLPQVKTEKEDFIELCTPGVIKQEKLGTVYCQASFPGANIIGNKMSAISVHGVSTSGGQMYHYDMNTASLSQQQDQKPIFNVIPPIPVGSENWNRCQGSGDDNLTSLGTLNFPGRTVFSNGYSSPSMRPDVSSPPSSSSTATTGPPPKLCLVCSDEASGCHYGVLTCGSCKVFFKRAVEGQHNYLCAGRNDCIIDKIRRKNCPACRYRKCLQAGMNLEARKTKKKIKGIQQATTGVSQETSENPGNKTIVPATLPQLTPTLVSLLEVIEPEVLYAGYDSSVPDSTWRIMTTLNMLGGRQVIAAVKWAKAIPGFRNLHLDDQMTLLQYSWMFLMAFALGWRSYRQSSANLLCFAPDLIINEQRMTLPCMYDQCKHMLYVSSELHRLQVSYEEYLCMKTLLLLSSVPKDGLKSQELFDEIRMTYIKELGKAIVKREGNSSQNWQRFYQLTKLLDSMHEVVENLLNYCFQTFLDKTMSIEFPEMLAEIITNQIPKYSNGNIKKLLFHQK
Ubiquitin carboxyl-terminal hydrolase 1 (Homo sapiens), sequence (O94782 whole entry, looked up): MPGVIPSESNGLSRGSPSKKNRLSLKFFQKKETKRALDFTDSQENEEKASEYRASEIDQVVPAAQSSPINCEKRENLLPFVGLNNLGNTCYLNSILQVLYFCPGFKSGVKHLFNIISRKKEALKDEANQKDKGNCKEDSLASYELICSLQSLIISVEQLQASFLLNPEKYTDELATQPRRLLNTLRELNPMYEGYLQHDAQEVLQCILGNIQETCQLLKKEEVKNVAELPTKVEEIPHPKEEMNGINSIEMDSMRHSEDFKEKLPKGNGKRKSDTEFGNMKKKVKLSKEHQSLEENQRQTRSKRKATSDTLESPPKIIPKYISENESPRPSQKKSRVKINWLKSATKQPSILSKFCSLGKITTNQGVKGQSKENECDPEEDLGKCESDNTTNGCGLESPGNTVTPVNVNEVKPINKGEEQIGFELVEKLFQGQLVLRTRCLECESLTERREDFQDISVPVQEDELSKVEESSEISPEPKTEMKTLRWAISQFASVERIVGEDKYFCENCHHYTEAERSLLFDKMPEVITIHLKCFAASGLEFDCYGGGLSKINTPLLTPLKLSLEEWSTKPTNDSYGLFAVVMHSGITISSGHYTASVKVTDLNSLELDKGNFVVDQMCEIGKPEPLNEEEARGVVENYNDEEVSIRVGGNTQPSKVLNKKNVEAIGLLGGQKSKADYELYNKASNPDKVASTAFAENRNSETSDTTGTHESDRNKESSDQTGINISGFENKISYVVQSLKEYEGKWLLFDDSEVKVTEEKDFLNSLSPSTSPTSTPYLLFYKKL

`C[N+]12CCC(CC1)[C@@H](OC(=O)C(O)(c1ccccc1)c1ccccc1)C2`: the result in experiment [1], in [3] and in experiment [6] was inactive. Besides, the activity change, negative = inhibition in experiment [2] was -57.3% (active); in experiment [7] (at 25.7 µM (top of the series)) it was -3.29% (inactive). Also, the Potency in experiment [4] was > 20.6 µM (inactive). For the same compound, the Potency result (in experiment [5]; with C2A; in the experiment on CP191; in the experiment with CP217; in the experiment on CP238; in the experiment on CP250) was “inactive” each time. The Potency entry with CP256, with FAB9, in the experiment on JCK, in the experiment on PC49 and in the experiment with SC27B was “inactive” throughout. Also, the max response in experiment [7] (setting [11]) was -12.1%; in experiment [7] (setting [12]), -15%. The activity, negative = inhibition in [8] (parasite line A) was 11.6% (inactive); in experiment [8] (parasite line B), 16% (inactive).

For `COC(=O)[C@@H]1[C@@H]2C[C@H]3c4[nH]c5cc(OC)ccc5c4CCN3C[C@@H]2C[C@H](OC(=O)c2cc(OC)c(OC)c(OC)c2)[C@H]1OC`, the compound was classed as inactive in [1], in experiment [3] and in experiment [6]. The activity change, negative = inhibition in [2] was -10.5% (inactive); in experiment [7] (at 25.7 µM (top of the series)), -6.07% (inactive). Also, the Potency in experiment [9] and in experiment [4] was > 20.6 µM (inactive) throughout. In addition, the Potency entry in experiment [5] is “inactive”. The max response in experiment [7] (setting [11]) was -5.3%; in experiment [7] (setting [12]), -12.8%.

In the case of `COc1cc(C2Oc3cc(C4Oc5cc(O)cc(O)c5C(=O)C4O)ccc3OC2CO)ccc1O` (centres undefined), the compound was called inactive in experiment [1] and in experiment [3]. In addition, the activity change, negative = inhibition in experiment [2] is 22.6% (inactive); in experiment [7] (at 57.5 µM (top of the series)), 18.7% (inactive). The Potency in experiment [9] is > 20.6 µM (inactive). Further, the max response in [7] (setting [11]) is 5.37%; in experiment [7] (setting [12]), 24.8%.

Consider `Cc1noc(C)c1-c1nc(Nc2ccncc2)c2ccccc2n1`, for which the compound was classed as inactive in experiment [1] and in experiment [3]. Besides, the results for the activity change, negative = inhibition in experiment [2] and in experiment [7] (at 57.5 µM (top of the series)) were -11.9% [at 7.69 µM] (inactive) and -8.29% (inactive), respectively. Besides, the Potency in experiment [9] and in experiment [4] was > 46 µM (inactive) each time. Moreover, the Potency entry in experiment [5] was “inactive”. For the same compound, the max response in experiment [7] (setting [11]) was -5.56%; in experiment [7] (setting [12]) it was -10.6%.

`CC(=O)Nc1cc2ccccc2oc1=O`: the outcome in experiment [1], in [3] and in [6] was inactive. Moreover, the activity change, negative = inhibition was -6.5% (inactive) in [2] and 2.36% (inactive) in experiment [7] (at 25.7 µM (top of the series)). Further, the Potency in experiment [4] is > 20.6 µM (inactive). The Potency entry in [5] and in experiment [10] was “inactive” throughout. The max response in [7] (setting [11]) is -14.5%; in [7] (setting [12]), -11.4%.

Consider `COc1ccc(OC)c([C@H](O)CNC(=O)CN)c1`, for which the call in experiment [1], in experiment [3] and in [6] was inactive. The activity change, negative = inhibition in experiment [2] was -3.71% (inactive); in experiment [7] (at 25.7 µM (top of the series)), 0.926% (inactive). For the same compound, in experiment [9], the Potency is > 20.6 µM (inactive). Moreover, the Potency entry (in [5]; in experiment [10]; in the experiment with C2A; in the experiment with CP191; in the experiment on CP217; in the experiment on CP238) was “inactive” throughout. Further, the Potency result in the experiment with CP250, in the experiment on CP256, in the experiment on FAB9, in the experiment on JCK, with PC49 and in the experiment on SC27B was “inactive” throughout. Also, the max response is 0.279% in [7] (setting [11]) and -0.25% in experiment [7] (setting [12]). In addition, the activity, negative = inhibition in experiment [8] (parasite line A) was -3.94% (inactive); in [8] (parasite line B), 1.53% (inactive).
